Most compounds without a hit are left out; they make up all but 19% or so of the library.
HT1080NT lethal = qHTS for induction of synthetic lethality in tumor cells producing 2HG: qHTS for the HT-1080-NT fibrosarcoma cell line; HT-1080-NT fibrosarcoma viability, CellTiter-Glo ATP luminescence, 48 h; Potency, µM (series often up to 46.1 µM), for the others: at the top dose activity, negative = less viability, hits mostly cytotoxic; actives 1.6% (n = 360,000); AID 686970, 2013;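 note: NT is the 2HG producing partner of a matched IDH1 knockdown line; 0% = DMSO-treated cells and -100% = media-only wells without cells; nearly all actives have a fitted effect of over 55% in size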
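750 cells/well, RPMI + 5% FBS; 2 h settle, compound pin-transfer, 48 h at 37 degrees C. CellTiter-Glo 10 min RT, luminescence. Normalized to DMSO and media-only wells.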
HT1080 IDH1KD tx = qHTS for induction of synthetic lethality in tumor cells producing 2HG: qHTS for the HT-1080-IDH1KD cell line | HT-1080 IDH1 knockdown viability, ATP luminescence, 48 h | Potency, µM (series often up to 46.1 µM), for inactives: at the top dose activity, negative = toxicity, most hits filed as cytotoxic | actives 2% (n = 360,000) | AID 686971, 2013;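 note: 0% = DMSO wells and -100% = cell-free medium wells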
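In this qHTS, HT-1080 cells depleted of IDH1 are exposed for 48 h at 37 °C to compound titrations. Toxicity is scored from CellTiter-Glo luminescence, with DMSO as full viability and medium alone as none.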
KB-V1 MDR tox = qHTS assay for MDR1-selective chemotherapeutics: Primary screen using the drug-selected MDR subline cells KB-V1 | KB-V1 MDR cells viability, CellTiter-Glo, 72 h | Potency, µM (top dose mostly 46.1 µM), usual class: cytotoxic | actives 3.4% (n = 400,000); note: nearly all actives have a fitted effect of over 60% in size
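KB-V1, DMEM (no phenol red) + 10% FBS; cpd pin-transferred, titration series; 72 h, 37 degrees C; CellTiter-Glo, luminescence. Data normalized, curve-fit.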
DT40 TDP1 no CPT = qHTS for Inhibitors of human tyrosyl-DNA phosphodiesterase 1 (TDP1): qHTS in cells in absence of CPT; DT40 Tdp1-/- hTDP1 cells, no CPT, ATP luminescence, 48 h; AID 686978, 2013; actives 15% (n = 420,000); Potency, µM (highest dose often 46.2 µM), inactives show top-dose activity change, negative = growth inhibition, actives largely listed as inhibitors; note: nearly all actives have a fitted effect of over 55% in size
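Chicken DT40 Tdp1-/- cells complemented with human TDP1, screened without camptothecin (DMSO vehicle only), 400 cells/well. Compounds pin-transferred, cells incubated at 37 °C for at least 48 hr. Growth read as ATP-dependent luminescence (CellTiter-Glo, 30 min at RT).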
DT40 TDP1 CPT = qHTS for Inhibitors of human tyrosyl-DNA phosphodiesterase 1 (TDP1): qHTS in cells in presence of CPT; chicken DT40 Tdp1-/-;hTDP1 cells + 20 nM CPT, ATP luminescence, 48 h; Potency, µM (titrated, usually from 46.2 µM), for inactives: top-dose activity change, negative = growth inhibition, usual class: inhibitors; actives 12% (n = 420,000); note: nearly all actives have a fitted effect of over 55% in size
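Cell growth measured by CellTiter-Glo luminescence after a minimum 48 h, 37 C compound exposure with 20 nM CPT in Tdp1-knockout DT40 cells stably expressing hTDP1, seeded 400/well; qHTS titration format.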
KB-3-1 cytotox = qHTS assay for MDR1-selective chemotherapeutics: Primary screen using the parental adenocarcinoma cell KB-3-1; KB-3-1 viability, CellTiter-Glo ATP luminescence, 72 h; Potency, µM (doses to about 46.1 µM), hits mostly cytotoxic; actives 1.4% (n = 400,000); note: nearly all actives have a fitted effect of over 60% in size
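Parental KB-3-1 adenocarcinoma cells in phenol-red-free DMEM with 10% FBS were pin-treated with compounds at several concentrations, incubated 72 h at 37 °C, and viability read by CellTiter-Glo luminescence; concentration-effect curves were fitted after normalization.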
An asterisk follows results filed as active; i = inactive; ? = inconclusive; · = no result given; [ ] = another dose, or the depositor's remark. Calls come from the whole dose curve; as a rule, active = well fitted curve in the direction sought with a large enough effect; inconclusive = small, poorly fitted or top-dose-only effect, or another doubt; inactive = no such curve, though single readings can be large; an effect the other way counts as inactive or inconclusive. Unless noted, % is set by controls: 0 for no effect and ±100 for the full control effect; potency is the fitted concentration of half-maximal effect.

SMILES	HT1080NT lethal	HT1080 IDH1KD tx	KB-V1 MDR tox	DT40 TDP1 no CPT	DT40 TDP1 CPT	KB-3-1 cytotox
COc1ccccc1N(C)S(=O)(=O)c1ccc(C(=O)Nc2cccc(Br)c2)cc1	-21.0%	-0.3%	?	16.4µM*	?	?
O=c1c2cc(Br)ccc2[nH]c(=S)n1Cc1cccnc1	0.5%	1.7%	?	-14.1%	-22.3%	i
COc1cc2c(cc1NC(=O)c1cc(-c3ccccn3)nc3ccccc13)oc1ccccc12	17.8%	19.4%	i	20.6µM*	20.6µM*	i
O=C(CSc1n[nH]c(-c2ccc(F)cc2)n1)NCCc1ccccc1	·	·	·	?	-27.5%	·
Cc1ccc(OCCSc2nc3ccccc3n2CC(=O)N2CCOCC2)c(C)c1	·	·	i	?	?	i
O=C(CCc1nc2ccccc2c(=O)[nH]1)Nc1cccc(S(=O)(=O)N2CCCCC2)c1	-1.5%	0.3%	?	20.6µM*	?	i
Cn1c(-c2ccccc2)cnc1NCc1ccc(-c2ccccc2)cc1	-14.9%	-5.0%	i	?	25.9µM*	i
COC(=O)N1CCN(c2ccc(Cl)c(Cl)c2)CC1	-1.8%	6.3%	23.1µM*	?	?	?
Cc1ccc(-n2nc3c(=O)n(CC(=O)NC4CCCCC4)nc(C)c3c2C)cc1	1.3%	-11.8%	i	?	-22.9%	i
O=C(NC1CCCC1)C(c1ccccc1)N(Cc1cccnc1)C(=O)Cc1cccs1 (stereo unspecified)	-1.8%	-0.5%	?	-2.6%	3.5%	i
COC(=O)c1c(C)[nH]c(C(=O)OC(C)C(=O)N2CCOCC2)c1C (stereo unspecified)	6.9%	12.5%	i	-0.8%	15.1%	i
CCOc1cccc(CNCCCSc2nnnn2C)c1	·	·	i	-7.7%	-0.3%	i
Cc1cccc(-n2c3nc(=O)[nH]c(=O)c-3cc3ccc(Cl)cc32)c1C	·	·	i	8.2µM*	?	i
CNc1nc(Nc2ccc(Br)cc2)nc(N)c1[N+](=O)[O-]	?	?	?	?	-16.5%	0.731µM*
O=C(NCc1ccccc1F)c1cc2ccccn2n1	·	·	i	?	-17.0%	i
COc1ccc(Cl)cc1C(=O)Nc1ccc2nc3n(c(=O)c2c1)CCCC3	-11.8%	0.8%	?	18.4µM*	14.6µM*	i
CC1CCc2c(sc3nc(CSc4nnnn4C)[nH]c(=O)c23)C1 (stereo unspecified)	-21.4%	-11.5%	i	-22.8%	-15.8%	i
Nc1cccc(C(=O)OCC(=O)c2ccccc2)c1	?	24.0%	i	-21.5%	-20.9%	i
Cc1ccc(Cl)cc1N1CCN(C(=O)c2ccc(CN3CCOCC3)cc2)CC1	9.7%	-4.7%	i	?	?	i
Cc1cc(C)c(S(=O)(=O)NCCc2cc3cc(C)c(C)cc3[nH]c2=O)c(C)c1	·	·	i	-21.6%	-9.9%	i
CC1=CC(C)[C@H](/C=N/n2c(=O)[nH]c3c([nH]c4ccc(C)cc43)c2=O)C(C)C1 (stereo partly specified)	-27.4%	-20.7%	i	13µM*	8.2µM*	?
COc1ccc(N2CCCn3c2nc2c3c(=O)n(Cc3ccc(F)cc3)c(=O)n2C)c(OC)c1	16.4%	21.5%	?	?	?	i
O=C(NC1CCCCC1)C(c1ccc(F)cc1)N(Cc1cccs1)C(=O)CN1C(=O)c2ccccc2S1(=O)=O (stereo unspecified)	4.1%	-0.1%	?	16.4µM*	16.4µM*	i
CC(C)Nc1cc(C(F)(F)F)nc(-c2ccccn2)n1	2.8%	0.5%	i	18.4µM*	18.4µM*	?
COc1ccc(C(=O)NCCCNc2nc3cc(C)cc(C)c3cc2C#N)cc1	-16.6%	3.3%	?	20.6µM*	?	i
SMILES	HT1080NT lethal	HT1080 IDH1KD tx	KB-V1 MDR tox	DT40 TDP1 no CPT	DT40 TDP1 CPT	KB-3-1 cytotox
CCN(C(=O)c1cccs1)C1CCS(=O)(=O)C1 (stereo unspecified)	22.2%	11.5%	i	?	-3.0%	i
Cc1ccc(SCc2c(-c3ccccc3)nn(C)c2Cl)cc1	-5.8%	-19.9%	i	16.4µM*	?	i
Cc1ccc(-n2c(C)cc(C(=O)CN3CCOCC3)c2C)cc1	-13.8%	-2.2%	i	-28.2%	-18.3%	i
CN1CCN(C(=O)C2CCCN(c3ncnc4c3nc3n4CCCCC3)C2)CC1 (stereo unspecified)	5.2%	9.3%	?	17.1%	-10.2%	i
OCC1(CCc2ccccc2)CCCN(C/C=C/c2ccccc2)C1 (stereo unspecified)	-24.1%	?	?	?	6.5%	i
CN(CC(O)CON=C1c2ccccc2-c2ccccc21)S(=O)(=O)c1ccc(Br)cc1 (stereo unspecified)	?	?	18.4µM*	?	16.4µM*	?
O=C(COc1cccc(C(F)(F)F)c1)Nc1ccc(S(=O)(=O)N2CCCCC2)cc1	-29.4%	-21.2%	i	25.9µM*	?	i
COc1ccc(/C=N/NC(=O)CNC(=O)COc2ccccc2)cc1	24.6%	26.7%	i	-15.5%	-5.9%	i
O=C(N/N=C/c1ccccc1O)C1(O)c2ccccc2-c2ccccc21	-24.5%	?	i	5.8µM*	8.2µM*	i
COc1ccccc1Nc1nc(-c2cccnc2)cs1	-6.0%	-17.0%	?	?	?	i
COc1cc2c(cc1OC)C(COc1cccc(C(F)(F)F)c1)NCC2 (stereo unspecified)	3.3%	-22.4%	i	?	20.6µM*	i
CCOc1ccccc1C1N=C(N)Nc2nc3ccccc3n21 (stereo unspecified)	·	·	i	-2.6%	5.7%	i
C(=C\c1ccccc1)/CN1CCN(C(c2nnnn2C2CCCC2)C2CC2)CC1 (stereo unspecified)	-10.2%	-8.4%	i	13µM*	18.4µM*	i
CC(Oc1ccc2c(-c3ccccc3)cc(=O)oc2c1)C(=O)O (stereo unspecified)	8.3%	10.5%	i	2.9%	-19.2%	i
Cc1ccc(NC(=O)CN(C)c2ccc(S(=O)(=O)N3CCCC3)cn2)cc1	-0.9%	-4.9%	?	?	-7.2%	i
O=C(C[n+]1ccccc1Cl)c1ccc2ccccc2c1	·	·	i	?	?	i

Source: PubChem
